Bioassay records (PubChem BioAssay)
CYP2C19 inhib: blocks human cytochrome P450 2C19; CYP2C19 Supersomes, luciferin-H EGE luminescence, 30 min; actives 21% (n = 96,000); inhibition, % at 5 µM; AID 778; P33261;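 active = CYP2C19 inhibition above a set limit at 5 µM in the primary screen, cut at about 50% in these data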;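 note: plate controls were negative control wells for no effect and 2.5 mM tranylcypromine positive control for full effect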
PostGolgi yeast: growth inhibition of a yeast mutant, post-Golgi transport screen. inhibition, % at 10 µM. actives 0.9% (n = 98,000). post-Golgi transport phenotypic cell assay;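 note: yeast cells grown in 1536-well plates; yeast grown about 18 h at 30C before absorbance read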
PostGolgi ctrl: yeast control strain growth, post-Golgi counter-screen; efflux-deficient yeast background strain, growth absorbance A615, 16 h; actives 5% (n = 98,000); inhibition, % at 10 µM; AID 738
CYP2C19 activ: cytochrome P450 2C19 (human) activation; P33261; recombinant CYP2C19, luciferin-H EGE luminescence; hits give high values; 0 = fully inhibited enzyme, 1 = untreated enzyme; activation factor at 5 µM; 96,000 tested, under 10 active;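 active = activation factor of at least 2 at 5 µM in the primary screen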;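 note: 0 = wells with 2.5 mM tranylcypromine and 1 = vehicle-only wells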
CYP2C9 act: increases human cytochrome P450 2C9 activity; P11712; recombinant CYP2C9, luciferin-H conversion, luminescence; hits give high values; factor 1 = untreated enzyme, 0 = blocked; activation factor at 5 µM; actives 1.4% (n = 96,000); AID 1024;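 active = activation factor of 2 or more for CYP2C9 at a 5 µM dose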;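 note: 0 = sulfaphenazole-blocked wells and 1 = vehicle-only wells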
Target sequence (P11712 whole entry, looked up): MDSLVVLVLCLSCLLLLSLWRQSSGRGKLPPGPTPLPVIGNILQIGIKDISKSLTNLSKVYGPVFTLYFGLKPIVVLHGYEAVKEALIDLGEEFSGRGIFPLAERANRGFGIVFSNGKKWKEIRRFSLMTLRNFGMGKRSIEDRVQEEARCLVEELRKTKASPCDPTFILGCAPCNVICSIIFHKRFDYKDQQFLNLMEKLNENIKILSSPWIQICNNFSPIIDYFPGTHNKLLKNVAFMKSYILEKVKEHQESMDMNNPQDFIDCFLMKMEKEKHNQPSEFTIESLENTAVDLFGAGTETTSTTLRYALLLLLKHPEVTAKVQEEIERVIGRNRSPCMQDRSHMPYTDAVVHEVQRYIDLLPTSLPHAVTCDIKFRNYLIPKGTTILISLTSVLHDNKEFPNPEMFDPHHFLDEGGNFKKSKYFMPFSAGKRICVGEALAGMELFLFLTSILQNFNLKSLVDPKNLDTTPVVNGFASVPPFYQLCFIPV
CYP2C9 inhib: inhibitors of human CYP2C9 | actives 20% (n = 96,000) | CYP2C9 Supersomes, luciferin-H conversion, luminescence | AID 777 | inhibition, % at 5 µM | P11712;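 active = blocking of liver enzyme CYP2C9 beyond about 50% at 5 µM, limit read from the data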
Starred values were filed as active, the others as inactive. The list is a sample of the results. Cut-off read from the data, not from the text of the source, unless noted: active = inhibition above about 30%; inactive = the rest.

Results for O=C(Nc1cc(C(F)(F)F)ccc1N1CCOCC1)c1ccc(F)cc1 ?
CYP2C19 inhib: 77*; PostGolgi yeast: 3; PostGolgi ctrl: 4; CYP2C19 activ: 0.2; CYP2C9 act: 0.9; CYP2C9 inhib: 8

Results for Cc1cc(C)n(-c2nc3nonc3nc2Nc2cccc(C)c2C)n1 ?
CYP2C19 inhib: 7; PostGolgi yeast: -5; PostGolgi ctrl: 0; CYP2C19 activ: 0.9; CYP2C9 act: 1; CYP2C9 inhib: 4

Results for CCOC(=O)c1sc2nc3n(c(=O)c2c1C)CCCCC3 ?
CYP2C19 inhib: 74*; PostGolgi yeast: -5; PostGolgi ctrl: 30*; CYP2C19 activ: 0.3; CYP2C9 act: 0.4; CYP2C9 inhib: 57*

How did CCc1cc2ccccc2nc1SCC(=O)N1CCN(C(=O)c2ccco2)CC1 do in these assays?
CYP2C19 inhib: 83*; PostGolgi yeast: 8; PostGolgi ctrl: 23; CYP2C19 activ: 0.2; CYP2C9 act: 0.2; CYP2C9 inhib: 80*

How did O=C(Cc1cccs1)Nc1nnc(Cc2ccc(F)cc2)s1 do in these assays?
CYP2C19 inhib: 15; PostGolgi yeast: 15; PostGolgi ctrl: 3; CYP2C19 activ: 0.8; CYP2C9 act: 0.9; CYP2C9 inhib: 7

Results for CC(NC(=O)c1cccc(C(F)(F)F)c1)C1CCCO1 (stereo not drawn) ?
CYP2C19 inhib: 29; PostGolgi yeast: 15; PostGolgi ctrl: 1; CYP2C19 activ: 0.7; CYP2C9 act: 0.9; CYP2C9 inhib: 12

Results for c1ccc(Nc2nc(N3CCOCC3)nc(N3CCOCC3)n2)cc1 ?
CYP2C19 inhib: 40; PostGolgi yeast: 4; PostGolgi ctrl: 32*; CYP2C19 activ: 0.6; CYP2C9 act: 0.6; CYP2C9 inhib: 35

Results for CCCn1c(=O)c(C(=O)c2ccccc2)nc2ccccc21 ?
CYP2C19 inhib: 26; PostGolgi yeast: -7; PostGolgi ctrl: -10; CYP2C19 activ: 0.7; CYP2C9 act: 1.4; CYP2C9 inhib: -39

Results for CCOC(=O)N1CCC(N(CCCOC)C(=O)Nc2cccc(OC)c2)CC1 ?
CYP2C19 inhib: 24; PostGolgi yeast: 3; PostGolgi ctrl: 17; CYP2C19 activ: 0.8; CYP2C9 act: 1.1; CYP2C9 inhib: -7

Results for Cc1cccc(CCNS(=O)(=O)c2ccc(S(=O)(=O)N3CCCCC3)cc2)c1 ?
CYP2C19 inhib: -6; PostGolgi yeast: -3; PostGolgi ctrl: 5; CYP2C19 activ: 1.1; CYP2C9 act: 0.7; CYP2C9 inhib: 32

What do the screens show for `COc1ccc(C2CC(O)(C(C)(C)O)NO2)cc1` (stereo not drawn)?
CYP2C19 inhib: 6; PostGolgi yeast: 10; PostGolgi ctrl: -5; CYP2C19 activ: 0.9; CYP2C9 act: 0.9; CYP2C9 inhib: 13

Results for C=CCNC(=O)c1c(-c2c(F)cccc2Cl)noc1C ?
CYP2C19 inhib: 4; PostGolgi yeast: 6; PostGolgi ctrl: -1; CYP2C19 activ: 1; CYP2C9 act: 1; CYP2C9 inhib: 2

What do the screens show for `CCC(NC(=O)c1cccc(Cn2nc(C)c([N+](=O)[O-])c2C)c1)c1ccc(C(C)C)cc1` (stereo not drawn)?
CYP2C19 inhib: 23; PostGolgi yeast: -3; PostGolgi ctrl: -5; CYP2C19 activ: 0.8; CYP2C9 act: 0.5; CYP2C9 inhib: 49

Results for Cc1c(-c2nc(N)nc(Nc3ccccc3F)n2)oc2ccccc12 ?
CYP2C19 inhib: 7; PostGolgi yeast: 13; PostGolgi ctrl: 35*; CYP2C19 activ: 0.9; CYP2C9 act: 0.6; CYP2C9 inhib: 38

What do the screens show for `C=CCn1c(Cc2c[nH]c3ccccc23)n[nH]c1=S`?
CYP2C19 inhib: 62*; PostGolgi yeast: -2; PostGolgi ctrl: 20; CYP2C19 activ: 0.4; CYP2C9 act: 0.7; CYP2C9 inhib: 32

Results for COc1ccc(N=C2C(=O)Nc3c(C)cccc32)cc1 ?
CYP2C19 inhib: -2; PostGolgi yeast: -4; PostGolgi ctrl: -1; CYP2C19 activ: 1; CYP2C9 act: 0.9; CYP2C9 inhib: 5

What do the screens show for `Cc1cccc(Cn2ncc(Cl)c(Cl)c2=O)c1`?
CYP2C19 inhib: 10; PostGolgi yeast: 9; PostGolgi ctrl: 3; CYP2C19 activ: 0.9; CYP2C9 act: 1.1; CYP2C9 inhib: -7

What do the screens show for `Cc1ccc(CCC2C3=C(CCCC3=O)OC3=C2C(=O)CCC3)cc1`?
CYP2C19 inhib: 95*; PostGolgi yeast: -1; PostGolgi ctrl: 7; CYP2C19 activ: 0; CYP2C9 act: 0.2; CYP2C9 inhib: 75*

What do the screens show for `Cc1nc2nc(COc3ccccc3)[nH]n2c(=O)c1Cl`?
CYP2C19 inhib: 31; PostGolgi yeast: -1; PostGolgi ctrl: -7; CYP2C19 activ: 0.7; CYP2C9 act: 0.3; CYP2C9 inhib: 75*

How did CC(C)(C)NC(=O)NC(=O)COC(=O)c1ccco1 do in these assays?
CYP2C19 inhib: -5; PostGolgi yeast: 2; PostGolgi ctrl: -9; CYP2C19 activ: 1; CYP2C9 act: 1.1; CYP2C9 inhib: -11

What do the screens show for `O=C(Nc1cccc2ccccc12)NC1CCCc2ccccc21` (stereo not drawn)?
CYP2C19 inhib: 39; PostGolgi yeast: 3; PostGolgi ctrl: 4; CYP2C19 activ: 0.6; CYP2C9 act: 1; CYP2C9 inhib: 2

Results for Cn1c(/C(C#N)=C(\O)COc2ccc3ccccc3c2)nc2ccccc21 ?
CYP2C19 inhib: 9; PostGolgi yeast: -1; PostGolgi ctrl: -3; CYP2C19 activ: 0.9; CYP2C9 act: 1.1; CYP2C9 inhib: -6

What do the screens show for `CCCCN(CC)CCNS(=O)(=O)c1ccc2c(c1)oc(=O)n2C`?
CYP2C19 inhib: 2; PostGolgi yeast: -2; PostGolgi ctrl: -6; CYP2C19 activ: 1; CYP2C9 act: 1; CYP2C9 inhib: 0

Results for Cc1c(O)ccc(C(=O)COc2ccccc2F)c1O ?
CYP2C19 inhib: 69*; PostGolgi yeast: -5; PostGolgi ctrl: 1; CYP2C19 activ: 0.3; CYP2C9 act: 1; CYP2C9 inhib: -2

How did Cn1c(NCc2ccco2)nc2c1c(=O)n(Cc1ccc(Br)cc1)c(=O)n2C do in these assays?
CYP2C19 inhib: 6; PostGolgi yeast: -6; PostGolgi ctrl: 32*; CYP2C19 activ: 0.9; CYP2C9 act: 1; CYP2C9 inhib: 0

Results for Cc1nc2ncnn2c(C)c1CCC(=O)N1CCN(c2ccccn2)CC1 ?
CYP2C19 inhib: -18; PostGolgi yeast: -6; PostGolgi ctrl: -6; CYP2C19 activ: 1.2; CYP2C9 act: 1.2; CYP2C9 inhib: -24

How did COCc1nnc(NS(=O)(=O)c2ccc([N+](=O)[O-])cc2)s1 do in these assays?
CYP2C19 inhib: -20; PostGolgi yeast: 11; PostGolgi ctrl: -4; CYP2C19 activ: 1.2; CYP2C9 act: 0.2; CYP2C9 inhib: 82*

What do the screens show for `COc1ccc(Cl)cc1N1C(=O)C2CCCN2C1c1ccc(F)cc1` (stereo not drawn)?
CYP2C19 inhib: 49; PostGolgi yeast: 12; PostGolgi ctrl: 5; CYP2C19 activ: 0.5; CYP2C9 act: 2*; CYP2C9 inhib: -98

What do the screens show for `Cc1c(C(=O)OCC(C)C)[nH]c2c1C(=O)CC(c1ccco1)C2` (stereo not drawn)?
CYP2C19 inhib: 10; PostGolgi yeast: -4; PostGolgi ctrl: 8; CYP2C19 activ: 0.9; CYP2C9 act: 0.6; CYP2C9 inhib: 38
